# Compound activity (PubChem)
# Compounds with a hit are over-represented: about 2.5% of the library has one in this group of screens.
# ULK1 inh: blocks human autophagy kinase ULK1; AID 1259251; O75385; AlphaScreen Atg13 phosphorylation by ULK1, luminescence; inhibition, % at 5.96 µM; 30,000 tested, 1.9% active; in the data active means inhibition above about 43%;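 further: 0% = median of compound wells and 100% = no enzyme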
# ASK1 primary: human ASK1 kinase inhibition, primary screen; AlphaScreen MKK6 phosphorylation by ASK1, luminescence; inhibition, % at 7.44 µM; 22,000 tested, 0.99% active; in the data active means inhibition above about 35%;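 further: 0% = median of compound wells and 100% = no enzyme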
# * hit, by the source's call; . = no result given.
SMILES,ULK1 inh,ASK1 primary
COc1cc(OC)c2cc(C(=O)O)n(C)c2c1,2,.
Cn1nccc1Nc1ccc(-n2cc(CC(=O)Nc3ccc(N4CCOCC4)cc3)c3ccccc32)nn1,49*,-7
O=C(c1ccc(-c2cnn(-c3ccc(Br)cc3)c2)nc1)N1CCOCC1,-8,.
CC(C)NC(=O)c1cccc(NS(=O)(=O)c2ccc(-c3cn[nH]c3)cc2F)c1,-7,-24
O=C(Nc1ccc(N2CCOCC2)cc1)c1ccnc(NCc2ccc3c(c2)OCO3)c1,45*,-19
c1cn(Cc2ccc(Nc3nccc(-c4cncc(N5CCOCC5)c4)n3)cc2)cn1,60*,-4
Cc1nn(C)c(C)c1-c1ccc(C(=O)NCc2cccnc2)s1,9,-3
CCN(CC)c1nc(NCCN2CCOCC2)nc(Nc2ccc(-n3ccnc3)cc2)n1,0,9
O=C1CCCN1CCCNc1nc(Nc2ncccn2)nc2c1ncn2C1CCCCC1,-23,-16
c1ccc(Oc2ccc(Nc3nc(Nc4ncccn4)nc4c3ncn4-c3ccsc3)cc2)cc1,2,3
CC(C)N(CCNc1nc(Nc2ccc3ncccc3c2)nc2nc[nH]c12)C(C)C,17,7
Cc1cnc(Nc2cccc(N(C)C)c2)nc1Nc1ccccc1,23,15
CO/N=C(\C(=O)O)c1csc(NC(=O)CCl)n1,17,.
C=C(NC(=O)C(=C)NC(=O)c1csc(C2=NC3c4csc(n4)C4NC(=O)c5csc(n5)C(C(C)(O)C(C)O)NC(=O)C5CSC(=N5)C(=CC)NC(=O)C(C(C)O)NC(=O)c5csc(n5)C3(CC2)NC(=O)C(C)NC(=O)C(=C)NC(=O)C(C)NC(=O)C(C(C)CC)NC2C=Cc3c(C(C)O)cc(nc3C2O)C(=O)OC4C)n1)C(N)=O (stereo unspecified),43*,.
COc1cc(Nc2cc(Nc3ccncn3)ncn2)cc(OC)c1OC,43*,1
COc1cc(/C=N/Nc2nncn2/N=C/c2ccc(O)c(OC)c2)ccc1O,51*,.
c1ccc(CNc2nc(Nc3ccccn3)nc3c2ncn3C2CCCCC2)cc1,1,6
Cc1cc(NCc2cccc(C(F)(F)F)c2)nc(Nc2ccc(C(F)(F)F)cc2)n1,-23,-9
O=C(Nc1ccc(N2CCOCC2)cc1)c1cccc(-n2cc(-c3cnc4ccccc4n3)cn2)c1,-5,14
Cc1cnc(Nc2ccc3ncccc3c2)nc1NCCCN1CCCC1=O,69*,-13
COc1nc(Nc2cc(OC)c(OC)c(OC)c2)nc(-c2c(C)noc2C)n1,-5,-26
NC(=O)c1ccc(-c2nc(NCCN3CCOCC3)c3ncn(Cc4ccc(C(F)(F)F)cc4)c3n2)cc1,-43,3
c1ccc(-c2ccc3cnc(Nc4ccc(-n5cnc(N6CCOCC6)n5)cc4)nc3c2)cc1,13,-11
Cc1[nH]cnc1CN1CCc2c(c3ccccc3n2C)C1=O,78*,.
NC(=O)c1ccccc1Nc1cc(Nc2ccc(-n3cnc(N4CCOCC4)n3)cc2)ncc1C(F)F,51*,-21
SMILES,ULK1 inh,ASK1 primary
CCNc1ccc(N2CCC(C(=O)NCCN3CCOCC3)CC2)nn1,1,-7
COc1ccc(CCNc2ncnc3nc(Nc4cnccn4)[nH]c23)cc1,-3,1
Cc1cc(Nc2ccc(N3CCOCC3)cc2)nc(N2CCc3ccccc3C2)n1,-3,58*
CCCCC(CC)COC(=O)C(C#N)=C(c1ccccc1)c1ccccc1 (stereo unspecified),-8,.
CCCNc1nc(-c2ccc(C(=O)NC3CC3)cc2)ncc1C,0,-4
CS(=O)(=O)Nc1ccc(-c2ccnc(Nc3ccc(N4CCC(O)CC4)cc3)n2)cc1,75*,-16
O=C(Cc1c[nH]c2ccccc12)NC1CCCC1,-13,.
O=C(Nc1ccc2c(c1)OCO2)c1csc(NC2CCN(Cc3ccccc3)CC2)n1,20,7
Fc1cc(-c2nc(Nc3ccc(Cn4ccnc4)cc3)ncc2F)cc(N2CCOCC2)c1,26,13
CC(=O)c1nc(Nc2ccc(-n3cnc(C)n3)cc2)ncc1Cl,34,6
CCCCCCCCCCCCCCCC[N+](C)(C)Cc1ccccc1,48*,.
COc1ccc(-c2cncc3ccc(C(=O)NCc4ccccc4)nc23)cc1,26,.
Cc1ncn(-c2ccc(Nc3ncc4cccc(-c5ccnc(N6CCOCC6)c5)c4n3)cc2)n1,16,24
CS(=O)(=O)Cc1ccc(-c2ccnc(Nc3ccc(S(N)(=O)=O)cc3)n2)cc1,50*,-14
CN(C)c1cccc(Nc2nc(NC3CC3)c3[nH]cnc3n2)c1,43*,34
COc1cc(NC(=O)C2CCN(c3ccc(Nc4ccc5ncccc5c4)nn3)CC2)cc(OC)c1OC,19,17
